Compound activity deposited in PubChem by National Center for Advancing Translational Sciences (NCATS).
PI4K2A inh: qHTS for small molecular inhibitors of PI4K2A; Phosphatidylinositol 4-kinase type 2-alpha (Homo sapiens), Q9BTU6; purified PI4K2A, ADP-Glo luminescence, 1 h; active compounds read low; activity change, negative = inhibition, % at 76.9 µM; 0.13% of 420,000 active; in the data active means activity change below about -50%; inconclusive means mostly about -30% to -49%;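 further: -100% = wells without enzyme as full effect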
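In this quantitative HTS, ADP production by PI4K2A was quantified luminescently after 1 h at ambient temperature; 100 microM adenosine served as plate-quality control.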
A549 viability: Nrf2 qHTS screen for inhibitors: counterscreen for cytotoxicity. A549 ARE-Fluc cells, CellTiter-Fluor viability, 18-24 h. Potency, µM (series often up to 46 µM), without a hit: top-dose activity change, negative = cytotoxicity, hits mostly inhibitors. 0.16% of 390,000 active. AID 504648, 2011; further: potency means the concentration at half of the fitted maximal effect; on the % scale 0 is the no-effect control and ±100 the full control effect
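A549 ARE_Fluc cells in 5% FBS OPTI-MEM were exposed to compounds in concentration-response for 18-24 h at 37 deg C. Viability was read by CellTiter-Fluor fluorescence (Ex 405/Em 525) after 30 min, before the luciferase read.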
miR-21 act: qHTS Assay for Modulators of miRNAs and/orActivators of miR-21; HeLa miR-21 FLuc reporter, luciferase, 48 h; Potency, µM (doses to about 38.3 µM), without a hit: at the top dose activity change, positive = activation, hits mostly activators; 340,000 tested, under 10 active;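 further: % of control where 0% means no effect; miR-21 action dims this reporter so a rising signal means less miR-21 action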
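HeLa miR-21-FLuc reporter line, endogenous miR-21; 2000 cells/well in DMEM/10% FBS; compound titration up to ~40uM final, 48 h, 37 degree Celsius; luciferase detection reagent, 15 min lysis, CCD luminescence.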
Nrf2 inh: Nrf2 qHTS screen for inhibitors; A549 ARE-Fluc reporter, luciferase luminescence, 18-24 h; Potency, µM (series often up to 46 µM), for inactives: top-dose activity change, negative = inhibition, usual class: inhibitors; 2.1% of 360,000 active; further: potency means the concentration at half of the fitted maximal effect; on the % scale 0 is the no-effect control and ±100 the full control effect; nearly all actives have a fitted effect of over 60% in size
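A549 ARE_Fluc cells (5000/well, 5% FBS OPTI-MEM) pre-incubated 2 h, then treated with compounds 18-24 h at 37C/5% CO2 in concentration-response. CellTiter-Fluor viability read first; BugLite luciferase luminescence after 15 min at room temperature gives Nrf2 activity.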
Nrf2 ARE act: qHTS of Nrf2 Activators; AREc32 ARE-luciferase reporter (MCF7-derived line), luminescence, 24 h; Potency, µM (top dose mostly 46.1 µM), for the others: at the highest dose activation, actives largely listed as activators; 0.31% of 410,000 active; further: potency means the concentration at half of the fitted maximal effect; % of control where 0% means no effect; nearly all actives have a fitted effect of over 65% in size
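ARE activation measured as luciferase luminescence (Steady-Glo, 30 min RT) in AREc32_Fluc cells after 24 hr compound exposure at 37 deg C, 5% CO2; cells seeded overnight at 1000/well in OPTI-MEM, 5% FBS.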
GALK inhibitor: qHTS Assay for Inhibitors of Human Galactokinase (GALK) | P51570 | Potency, µM (top dose mostly 57.5 µM), for the others: at the top dose activity change, negative = inhibition, usual class: inhibitors | AID 1868, 2009 | 0.007% of 270,000 active | Purified GALK, Kinase-Glo residual ATP luminescence; further: potency means the concentration at half of the fitted maximal effect; on the % scale 0 is the no-effect control and ±100 the full control effect
Target sequence (P51570 whole entry, looked up): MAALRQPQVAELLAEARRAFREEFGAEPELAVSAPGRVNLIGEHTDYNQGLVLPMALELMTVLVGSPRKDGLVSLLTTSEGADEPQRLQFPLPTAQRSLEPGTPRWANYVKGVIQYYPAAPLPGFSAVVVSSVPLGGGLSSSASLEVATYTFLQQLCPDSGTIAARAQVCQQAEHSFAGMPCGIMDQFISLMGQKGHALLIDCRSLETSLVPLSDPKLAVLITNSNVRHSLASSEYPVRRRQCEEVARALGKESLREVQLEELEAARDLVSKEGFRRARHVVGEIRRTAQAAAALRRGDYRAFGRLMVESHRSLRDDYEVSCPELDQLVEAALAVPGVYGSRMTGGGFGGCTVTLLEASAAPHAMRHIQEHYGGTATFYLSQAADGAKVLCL
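The enzyme phosphorylates galactose (100 uM) using ATP (35 uM); inhibition is detected as higher residual ATP, quantified by bioluminescence after 1 h reaction at room temperature, pH 8.0.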
The depositor's hits bear a star; i = inactive; ? = inconclusive; / = no result given; [ ] = remark or other dose. Shown are actives, neighbours in structure and some others; about 2.2% of the full set was active somewhere. Unless noted, the call rests on the fitted dose curve; in most records, active means well fitted curve in the direction sought with a large enough effect; inconclusive means small, poorly fitted or top-dose-only effect, or another doubt; inactive means no such curve, though single readings can be large; an effect the other way counts as inactive or inconclusive.

SMILES | PI4K2A inh | A549 viability | miR-21 act | Nrf2 inh | Nrf2 ARE act | GALK inhibitor
Cc1ccc2cc3c(NC(=O)c4ccco4)nn(C)c3nc2c1 | 0 | 2% | 12% | ? | 3.2µM* | -1%
COc1ccc(Cn2c(SCc3ccc(C(=O)NC4CCCCC4)cc3)nc3ccncc32)cc1 | 4 | -5% | ? | 13µM* | 7% | /
Cc1c2ccccc2cc[n+]1CCCS(=O)(=O)[O-] | -6 | -2% | -10% | -2% | 0% | 1%
O=C(Oc1ccccc1N1C(=O)C2CCCCC2C1=O)c1ccccc1 (stereo not drawn) | 4 | 1% | -1% | -18% | -1% | /
COc1ccc2ccccc2c1C(=O)/C=C\c1ccoc1 | -2 | -3% | -22% | 11% | 13µM* | /
O=C(COC(=O)c1cc([N+](=O)[O-])ccc1N1CCOCC1)Nc1ccc(Cl)cc1 | 0 | ? | 14% | 18µM* | 0% | -11%
Cc1cc(NC(=O)c2cc(-c3ccccc3)on2)no1 | 4 | -6% | 2% | 4% | 0% | -2%
CCOC(=O)[C@@]12CCCC3=C1N(CCC3)C(=O)[C@H]2CC(=O)NCc1ccc(C)o1 | -4 | / | / | / | / | /
c1ccc(-c2ccc(-c3nc(-c4ccccn4)no3)cc2)cc1 | -94* | -6% | ? | ? | -2% | 12%
Nc1ccc(N2CCCCC2)cc1N1CCCCC1 | -7 | -18% | 30% | / | 19% | 1%
O=C(NNc1ncnc2sccc12)c1ccc(Cl)cc1 | -1 | -6% | -1% | ? | 9% | 1%
COc1ccccc1NS(=O)(=O)c1cc(NC(=O)Cc2n[nH]c(=O)c3ccccc23)ccc1Cl | 1 | -34% | / | 21µM* | 15% | /
O=C(NCCCN1CCOCC1)c1cccc(S(=O)(=O)N2CCN(c3ccccc3)CC2)c1 | -2 | 3% | / | 7% | 3% | /
COCCCNC(=O)C[C@H]1C[C@@]2(C(=O)OC)C(=C[C@H](COCc3ccccc3)O[C@@H]2C)N(Cc2ccccc2)C1=O | 0 | / | / | / | / | /
Cc1c(CC(=O)NCCCCCC(=O)O)c(=O)oc2cc3c(cc12)CCC(C)(C)O3 | -4 | 3% | 15% | 10µM* | -1% | -1%
CCn1c(SCC(=O)NCc2ccco2)nc2ccccc2c1=O | -4 | -1% | 1% | -11% | 5% | 5%
CC(C)(C)NC(=O)[C@H](c1cccnc1)N(C(=O)c1ccco1)c1ccc(C(C)(C)C)cc1 | -5 | / | / | / | / | /
COc1ccc(-n2nnnc2-c2ccccc2)cc1 | 0 | -17% | 18% | 12% | 0% | 2%
O=C(CCCN1CCN(c2ccc(F)cc2)CC1)NC1c2ccccc2CSc2ccccc21 (stereo not drawn) | -1 | / | / | / | / | /
CCn1nc(C)cc1C(=O)OCC(=O)c1ccc(Cl)cc1 | -3 | 1% | -2% | 18µM* | 0% | 0%
CC12C=CC(=O)C=C1C(F)CC1C3CCC(O)(C(=O)CO)C3(C)CC(O)C12F (stereo not drawn) | -4 | -3% | / | 0.0052µM* | -1% | /
Cc1ccc(Cl)cc1NC(=S)NCCCSC1CCCCC1 | 10 | ? | 23% | 26µM* | 3% | -3%
OC[C@H]1O[C@H](O[C@]2(CCl)O[C@H](CCl)[C@@H](O)[C@@H]2O)[C@H](O)[C@@H](O)[C@H]1Cl | 3 | / | / | / | / | /
COc1cccc(OC)c1NC(=O)OC1CCC12CCC(c1ccccc1)CC2 (stereo not drawn) | 1 | / | / | / | / | /
COc1ccc(C(=O)Nc2cccc(-c3ccc4nncn4n3)c2)cc1OC | 5 | -3% | 0% | -16% | 3% | 0%
SMILES | PI4K2A inh | A549 viability | miR-21 act | Nrf2 inh | Nrf2 ARE act | GALK inhibitor
Cc1cc(N2CCOCC2)c2c(N)cc(C)c(C)c2n1 | 0 | -12% | -2% | 3% | 3% | 1%
Cc1ccc(Cn2ncc3c(N4CCN(c5ccc(C)cc5)CC4)ncnc32)cc1 | 6 | -8% | 4% | ? | 0% | 1%
O=C(O)c1cccc(S(=O)(=O)N2CCN(S(=O)(=O)c3ccc4c(c3)OCCO4)CC2)c1 | / | -3% | / | 3% | / | /
COC(=O)[C@@H]1N=C(c2ccc(OC)cc2)O[C@]12C(=O)N(Cc1cn(-c3ccccc3)nn1)c1cccc(Cl)c12 | -11 | / | / | / | / | /
COc1cccc(CCn2c(N)cc(=O)[nH]c2=S)c1OC | / | 9% | / | -11% | / | /
Cn1c(=O)c2c(nc(NCCO)n2CCCc2ccccc2)n(C)c1=O | 4 | 0% | 13% | 21µM* | 1% | -4%
O=C(CSc1nnc(COc2ccc(Cl)cc2)n1Cc1ccco1)Nc1ccc2c(c1)OCO2 | -1 | / | / | / | / | /
CC(C)(C)C1CCc2c(sc(NC(=O)CCC(=O)O)c2C(=O)Nc2ccccc2C(F)(F)F)C1 (stereo not drawn) | -4 | ? | -25% | 18µM* | 1% | /
CC1=CC(C)(C)N2C(=O)C3(NCCc4c3[nH]c3ccccc43)c3cc(C)cc1c32 (stereo not drawn) | 1 | 12µM* | 18% | ? | 3% | -1%
COC(=O)CCn1nnc(-c2cccs2)n1 | 1 | -4% | -9% | 4% | 2% | 0%
CCc1ccc(NC(=O)CSc2ccc(-c3ccccn3)nn2)cc1 | -2 | ? | -1% | 21µM* | 6% | 9%
Cc1ccc(C)c(N2CCN(C(=O)CCS(=O)(=O)c3ccc4c(c3)NC(=O)CO4)CC2)c1 | 1 | -10% | ? | 8.2µM* | -1% | -4%
CCC(=O)O[C@]1(C(=O)CCl)[C@@H](C)C[C@H]2[C@@H]3CCC4=CC(=O)C=C[C@]4(C)[C@@]3(F)[C@@H](O)C[C@@]21C | 3 | -7% | -20% | ? | -1% | 4%
O=C(CCc1ccccc1)NC(NC(=S)Nc1ccc(Cl)cc1)C(Cl)(Cl)Cl (stereo not drawn) | -9 | ? | 24% | 15µM* | 5% | -3%
COc1ccc2sc3ccccc3c(=O)c2c1OC | -6 | -7% | -59% | ? | 11µM* | -1%
Cn1c(N)c(C(=O)COC(=O)c2nc(Cl)ccc2Cl)c(=O)n(C)c1=O | 3 | 1% | -4% | 6% | 2.2µM* | 9%
N#C/C(=C\c1ccc(Sc2ccccc2)o1)c1nc2ccccc2[nH]1 | -10 | -6% | -55% | -24% | 8% | 0%
CCn1c(N2CCN(S(=O)(=O)c3ccc(OC)cc3)CC2)nc2ccccc21 | 5 | -17% | 21% | 21µM* | 0%[9.22 µM] | 0%
